# An excerpt weighted towards active compounds, which were near 3.3% of everything screened.
# TLR9-MyD88 block – inhibitors of human TLR9-MyD88 binding; CHO BLA complementation TLR9-MyD88, CCF4 FRET ratio; inhibition, % at 4.98 µM; 340,000 tested, 0.21% active; AID 504734;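 active means inhibition above the mean over all tested compounds plus 3 SD, cut at about 21% in these data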;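 further: 0% = DMSO only wells and 100% = clavulanate BLA inhibitor control wells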
# TLR4 MyD88 comp – TLR4-MyD88 interaction inhibition in cells; O00206+Q99836; HeLa CL3-4 TLR4/MyD88 BLA complementation, FRET ratio; inhibition, % at 8.4 µM; 200,000 tested, 0.18% active; in the data active means inhibition above about 25%;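 further: 0% = vehicle and 100% = reference inhibitor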
# NOD2 RIPK2 PPI – blocks binding of human NOD2 to RIPK2. O43353. CHO BLA complementation NOD2-RIPK2, CCF4 ratio. inhibition, % at 4.98 µM. 360,000 tested, 0.38% active. AID 624267; in the data active means inhibition above about 21%;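 further: 0% = vehicle only and 100% = reference blocker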
# Target sequence (O43353 whole entry, looked up): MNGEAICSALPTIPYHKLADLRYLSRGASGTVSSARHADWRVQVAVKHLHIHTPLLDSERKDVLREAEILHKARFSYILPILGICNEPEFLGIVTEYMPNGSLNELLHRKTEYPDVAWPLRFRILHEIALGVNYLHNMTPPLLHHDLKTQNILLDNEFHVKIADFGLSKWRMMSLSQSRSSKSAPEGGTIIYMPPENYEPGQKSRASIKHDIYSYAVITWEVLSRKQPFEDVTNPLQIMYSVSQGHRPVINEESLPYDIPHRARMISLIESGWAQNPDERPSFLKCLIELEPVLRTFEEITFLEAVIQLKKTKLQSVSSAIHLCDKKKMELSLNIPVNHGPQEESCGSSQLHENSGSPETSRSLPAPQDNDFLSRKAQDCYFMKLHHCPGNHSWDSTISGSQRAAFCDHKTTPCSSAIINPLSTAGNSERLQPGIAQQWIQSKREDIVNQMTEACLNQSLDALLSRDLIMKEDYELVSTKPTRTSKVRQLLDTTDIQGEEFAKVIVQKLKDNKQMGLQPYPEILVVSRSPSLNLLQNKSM
# rCAG RNA binder – binds r(CAG) RNA repeats; r(CAG) RNA repeat, TO-PRO-1 dye displacement fluorescence; inhibition, % at 3 µM; 370,000 tested, 1.3% active; AID 651821;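 active means inhibition above the plate cutoff, the mean of all test compounds on that plate plus 3 SD, cut at about 35% in these data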;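 further: 0% = DMSO alone and 100% = 100 µM mitoxantrone as full dye displacement; higher means more dye released from RNA so lower well fluorescence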
# PRMT1 inh – blocks human protein arginine methyltransferase 1; recombinant PRMT1, activity-based probe fluorescence polarization; 370,000 tested, 1.3% active; Q99873; AID 652257; inhibition, % at 2.79 µM;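 active means inhibition above about 21% made by adding two undisclosed values, limit read from the data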
# ABHD5-PLIN5 inh – ABHD5-PLIN5 protein interaction inhibition; Split G. princeps luciferase complementation, luminescence, 4 h; inhibition, % at 4 µM; 360,000 tested, 0.78% active; AID 602281;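 active means inhibition above the mean inhibition across every tested compound plus 3 SD, cut at about 22% in these data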;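 further: 0% = DMSO only wells and the 100% control is not disclosed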
# PRMT1 confirm – confirmation of human PRMT1 inhibitors; shares compounds with PRMT1 inh; inhibition, % at 2.79 µM; AID 687036; 3,300 tested, 42% active; recombinant His-PRMT1, activity-based probe fluorescence polarization;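 active means mean inhibition across replicates above the hit cutoff derived for the earlier primary screen, cut at about 22% in these data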
# Starred values were filed as active, the others as inactive; / = no result given.
SMILES,TLR9-MyD88 block,TLR4 MyD88 comp,NOD2 RIPK2 PPI,rCAG RNA binder,PRMT1 inh,ABHD5-PLIN5 inh,PRMT1 confirm
COc1ccc(CCNC(=O)c2sc(=S)n(C)c2N)cc1,-5.5,-7.7,1.4,-4.3,-0.8,1.9,/
CC1CCN(S(=O)(=O)c2ccc(C(=O)Nc3nnc(-c4ccncc4)o3)cc2)CC1,5.9,-8.0,0.9,26.8,-3.1,-10.7,/
Cc1ccc(/C=C2\SC(=S)N(Cc3ccccc3)C2=O)o1,-2.9,8.2,4.5,29.0,2.2,-4.6,/
CCOC(=O)c1sc(NNC(=O)c2ccc(C)cc2)nc1C,0.2,/,-3.4,0.6,0.3,-11.3,/
COc1ccc(S[C@]2(C(=O)N(C)C)CC(=O)N(S(=O)(=O)c3ccc(F)cc3)[C@@H]2c2ccc(OC)cc2)cc1,/,/,/,11.4,26.4*,/,27.5*
COC(=O)[C@]12C[C@H](CC(=O)NCC3CCCCC3)C(=O)N(CCc3ccc(OC)c(OC)c3)C1=C[C@H](C(C)C)O[C@@H]2C1CC1,/,/,/,2.2,5.6,/,/
O=S1(=O)c2c(NCc3ccco3)cccc2Oc2ccccc2CN1Cc1cn(Cc2ccccc2C(F)(F)F)nn1,/,/,/,13.8,0.9,/,/
Cn1ncc2c(Nc3ccc(O)cc3)nc(Cl)nc21,10.6,/,-0.4,0.7,-0.2,1.1,/
CCCCn1c(SCC(=O)Nc2cc(C(F)(F)F)cc(C(F)(F)F)c2)nnc1C(CC)N(C)C (stereo not given),-1.9,-4.8,0.8,-3.6,2.3,5.1,/
COc1ccccc1NC(=O)CSC1CC(=O)N(c2ccc3c(c2)OCO3)C1=O (stereo not given),-6.2,13.1,1.1,0.9,43.6*,0.5,34.8*
CCC(CO)n1c(SCc2cc(=O)oc3cc(C)ccc23)nc2ccccc2c1=O (stereo not given),-2.8,-6.6,1.3,-3.6,77.2*,-0.4,67.0*
Cc1c(NC(=O)COC(=O)c2ccc(O)cc2)c(=O)n(-c2ccccc2)n1C,-3.4,/,8.4,1.4,-3.1,-8.9,/
CCC1=NN2C(=N)/C(=C\c3cccn3-c3c(C)cccc3C)C(=O)N=C2S1,-3.7,-8.2,-2.6,24.6,-0.6,-7.8,/
CN1CCN(C(=S)C(=O)Nc2ccc(Br)cc2)CC1,0.7,-20.2,-18.6,-0.8,72.3*,18.9,71.9*
C=CCN(CC#CC(=C)C)Cc1ccc(OC)cc1OC,/,/,/,0.4,0.2,/,/
Cc1ccc(Cc2nnc(SCC(=O)Nc3c(C)cccc3C)[nH]c2=O)cc1,-6.1,/,-4.8,14.8,0.3,0.8,/
CCN(C(=O)CN1CCCc2cc(C)ccc21)c1c(N)n(Cc2ccccc2)c(=O)[nH]c1=O,4.8,/,-3.3,3.1,29.9*,-2.3,12.3
O=C(CCN1Cc2ccccc2C1)c1ccc2c(c1)OCCO2,3.7,-3.2,-6.6,-6.2,26.4*,16.4,22.2*
CCN(C(=O)CCc1nnc2ccc(NCc3ccco3)nn12)c1ccccc1,-11.6,/,-16.1,3.2,-0.6,14.2,/
Cc1cccc(N2C(=O)CC(n3ccnc3)C2=O)c1C (stereo not given),7.8,-4.6,7.7,0.8,36.2*,-2.0,5.6
CC1CC(C)(C)N2C(=O)C3(Nc4ccccc4S3)c3cccc1c32 (stereo not given),3.8,2.8,-0.8,/,/,-18.5,/
Cc1cc(C)n2c(=S)[nH]nc2n1,1.1,-2.4,3.9,1.9,56.5*,-26.4,90.8*
Cc1ccc(C(=O)NNC(=O)c2n[nH]c(=O)c3ccccc23)cc1C,10.5,/,-15.2,3.3,-1.3,2.3,/
CSc1ccc(C2C(C(=O)c3ccco3)=C(O)C(=O)N2c2nnc(SC)s2)cc1 (stereo not given),8.2,/,6.5,16.9,65.3*,-12.3,33.9*
NC(=O)C[n+]1cccc2ccccc21,-8.8,-0.8,-4.4,-29.1,54.6*,0.8,10.5
SMILES,TLR9-MyD88 block,TLR4 MyD88 comp,NOD2 RIPK2 PPI,rCAG RNA binder,PRMT1 inh,ABHD5-PLIN5 inh,PRMT1 confirm
O=C(O)/C=C/C(=O)Nc1cccc2c1-c1ccccc1C2=O,-10.1,/,10.5,7.6,67.1*,-2.5,17.4
CCN(CC)C(=O)C1=C(C)N(Cc2ccc(OC)cc2)C(=O)C(CC(=O)NC(c2ccccc2)c2ccccc2)C1 (stereo not given),-4.1,/,-2.2,1.1,5.2,5.4,/
COc1ccc(N2C(=O)CC(N3CCC(O)(c4cccc(C(F)(F)F)c4)CC3)C2=O)cc1 (stereo not given),-1.4,8.6,4.5,-2.7,61.0*,2.8,-3.1
Cc1ccnc(NC(=O)/C=C/c2ccccc2[N+](=O)[O-])c1,/,8.5,/,3.9,-3.0,/,/
CCCCCCOc1ccc(N2C(=O)CC(NCCc3ccc(S(N)(=O)=O)cc3)C2=O)cc1 (stereo not given),-10.6,7.0,-8.4,2.7,41.8*,2.6,7.8
CCOc1ccccc1NC(=O)CSc1c(C)n[nH]c1C,-4.9,-7.6,-9.4,1.1,25.1*,-0.8,20.6
O=C1CCCC2=C1C(c1cccc(Br)c1)n1nc(-c3ccco3)nc1N2 (stereo not given),-23.9,-8.7,-0.8,12.1,37.3*,1.4,5.8
Cc1cccc(OCc2nn[nH]n2)c1C,-1.9,/,3.2,0.3,1.0,3.0,/
O=C(COC(=O)C1CC1)NCCc1ccc(Cl)cc1,-3.1,/,-6.0,-3.6,-1.9,-3.6,/
O=C(NC1CCN(Cc2ccccc2)CC1)c1cc(S(=O)(=O)N2CCOCC2)ccc1Cl,0.8,/,-3.7,-4.5,113.5*,-6.9,4.7
O=C(C1CCN(C2CC(=O)N(c3cccc(Cl)c3)C2=O)CC1)N1CCCCCC1 (stereo not given),-2.0,8.3,-1.4,-5.3,28.9*,10.7,3.9
O=c1c(-c2cccs2)nc2ccccc2n1C(c1ccccn1)c1nc2ccccc2[nH]1 (stereo not given),/,/,-1.2,17.4,0.8,14.1,/
Cc1ccc(S(=O)(=O)N2CCCC2C(=O)N2CCN(c3ccccc3)CC2)cc1C (stereo not given),/,/,/,-1.4,-6.4,/,/
Cc1ccc(CS(=O)(=O)Cc2ccc(C(=O)NCc3ccccn3)o2)cc1,3.5,-4.5,-2.8,6.2,33.7*,4.6,7.9
CN1C=CC2=C(C#N)C(N)C(C#N)(C#N)[C@H](c3ccccc3)[C@H]2C1 (stereo not given in full),-0.9,-9.6,-3.2,-13.3,26.2*,-7.4,9.8
CCCOc1cccc(C2C(C(=O)c3ccco3)=C(O)C(=O)N2c2nnc(C)s2)c1 (stereo not given),11.2,/,-8.0,3.7,32.4*,-9.2,10.3
CN(CC(=O)NCc1ccco1)S(=O)(=O)c1ccc2c(c1)n(C)c(=O)c(=O)n2C,-9.2,7.2,-3.8,5.5,2.6,0.3,/
CN(NC(=S)Nc1ccc(OC(F)F)cc1)C(=S)Nc1ccc(OC(F)F)cc1,3.3,4.4,-1.2,3.7,44.5*,-7.7,-1.7
